Measurements as given in PubChem BioAssay (NCATS).
Inconclusive results are not listed. More than one record can exist for a structure, and the calls need not agree. Activity calls are given as the source filed them. Unless noted, calls follow the shape of the dose curve; as a rule, active = well fitted curve in the direction sought with a large enough effect; inconclusive = small, poorly fitted or top-dose-only effect, or another doubt; inactive = no such curve, though single readings can be large; an effect the other way counts as inactive or inconclusive.

What was measured:
[1] = qHTS assay to identify small molecule inhibitors of chordoma cells - UCH-2 (AID 1259356); also: series mostly up to about 46 µM
[2] = P-glycoprotein substrates identified in KB-8-5-11 adenocarcinoma cell line, qHTS therapeutic library screen (AID 1346987); also: nearly all actives have a fitted effect of over 65% in size; also: potency is read from the fitted curve at half-maximal effect
Method in brief: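 Luminescence from CellTiter-Glo, read 5 min after addition, quantified survival of KB-8-5-11 (P-gp-overexpressing) cells exposed to compounds for 72 h. AC50 was derived from concentration-response curves.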

[3] = NS1 protein of Zika virus - qHTS assay to identify small molecule inhibitors in human HEK 293 cells (AID 1347053); also: series mostly up to about 46 µM; nearly all actives have a fitted effect of over 55% in size
Method in brief: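 Readout was TR-FRET using paired anti-NS1 antibodies after 24 h infection of HEK 293 cells with ZIKV MR766 (MOI = 0.5). Compound preceded virus by 1 h; reduced signal reflects lower NS1 expression.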

[4] = qHTS of pediatric cancer cell lines to identify multiple opportunities for drug repurposing: Primary screen for TC32 cells (AID 1347089); also: nearly all actives have a fitted effect of over 60% in size
Method in brief: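 Luminescent ATP read-out (CellTiter-Glo) of metabolically active TC32 cells after 48 h exposure. Concentration-response curves came from 11-point (MIPE, 0.78 nM–46 µM) or 8-point (NPC, 0.59 nM–46 µM) primary titrations; follow-up used 11 points.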

[5] = P-glycoprotein substrates identified in KB-3-1 adenocarcinoma cell line, qHTS therapeutic library screen (AID 1346986); also: nearly all actives have a fitted effect of over 60% in size
Method in brief: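 72 h cell-killing screen, 500 cells/well, CellTiter-Glo luminescence. Paired lines KB-3-1/KB-8-5-11; P-gp dependence checked by tariquidar co-treatment and HEK-293 MDR-19 versus empty-vector cells.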

[6] = qHTS of pediatric cancer cell lines to identify multiple opportunities for drug repurposing: Primary screen for DAOY cells (AID 1347090); also: series mostly up to about 46 µM; nearly all actives have a fitted effect of over 55% in size
Method in brief: (§1)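 Eight- or eleven-point concentration series, 48 h treatment at 37 degrees C in growth media; readout CellTiter-Glo luminescence. Potency and efficacy were taken from the concentration-response curves.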

[7] = qHTS of pediatric cancer cell lines to identify multiple opportunities for drug repurposing: Primary screen for SJ-GBM2 cells (AID 1347091)
Method in brief: as §1

[8] = qHTS of pediatric cancer cell lines to identify multiple opportunities for drug repurposing: Primary screen for A673 cells (AID 1347092); also: nearly all actives have a fitted effect of over 45% in size; also: potency is read from the fitted curve at half-maximal effect
Method in brief: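 Cell viability of A673 measured by CellTiter-Glo ATP luminescence after 48 hours compound exposure. Dilution series spanned 0.78 nM to 46 µM (MIPE, 11-point) or 0.59 nM to 46 µM (NPC, 8-point); bortezomib 2.3 uM positive control.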

[9] = Natriuretic polypeptide receptor (hNpr1) antagonism - Pilot counterscreen GloSensor control cell line (AID 1347045; calls by dose curve; also: series mostly up to about 38 µM)
Method in brief: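 Cells were first seeded and incubated overnight at 37C, then loaded with 2% GloSensor substrate for 2 h. Compounds were added for 30 min at room temperature, followed by a baseline read, 50 uM SNP and a final read after 20 min.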

[10] = target: Atrial natriuretic peptide receptor 1 (Homo sapiens) (UniProt P16066); assay: Natriuretic polypeptide receptor (hNpr1) antagonism - Pilot screen (AID 1347049; calls by dose curve;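 also: HEK293 cells with hNpr1 and GloSensor cGMP luciferase stimulated by 0.1 nM hNppA; agonist-evoked cGMP luminescence read 20 min after hNppA addition; series mostly up to about 58 µM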)
Method in brief: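 Cells expressing receptor plus cGMP biosensor are seeded and incubated overnight at 37C, then loaded with GloSensor reagent (2% final) at room temperature for 2 h. Library compounds go on for 30 min. A pre-read precedes agonist (hNppA, 0.1 nM final) and a 20-min readout.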

[11] = target: Atrial natriuretic peptide receptor 2 (Homo sapiens) (UniProt P20594); assay: Natriuretic polypeptide receptor (hNpr2) antagonism - Pilot subtype selectivity assay (AID 1347050; calls by dose curve)
Method in brief: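 Read-out: GloSensor luminescence (CCD imager), baseline vs post-stimulation. HEK293 cells expressing hNpr2; compounds pre-incubated 30-50 min at ambient temperature; hNppC 1 nM final, 20 min.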

[12] = target: T1, Tyrosine-protein phosphatase non-receptor type substrate 1 (Homo sapiens) + Leukocyte surface antigen CD47 (Homo sapiens) (UniProt P78324+Q08722); assay: CD47-SIRPalpha protein protein interaction - LANCE assay qHTS validation (AID 1347057; active = well fitted curve in the direction sought with a large enough effect in the signal ratio, with a control signal flat, not every such curve was filed as active; the % refers to the signal ratio; also: series mostly up to about 38 µM)
Method in brief: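 Inhibition of soluble CD47/SIRPalpha ectodomain association by titrated compounds, measured as 665/615 nm time-resolved FRET ratio after sequential 30 min room-temperature incubations.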

[13] = target: T1, Tyrosine-protein phosphatase non-receptor type substrate 1 (Homo sapiens) + Leukocyte surface antigen CD47 (Homo sapiens); assay: CD47-SIRPalpha protein protein interaction - Alpha assay qHTS validation (AID 1347059);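 also: bead proximity luminescence from CD47 binding SIRPalpha after compound preincubation with SIRPalpha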
Method in brief: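 In PBS (pH 7.4) with 0.05% IGEPAL CA-630, compound is preincubated with biotin-Avi-SIRPalpha ectodomain before His-CD47 ectodomain and affinity beads are added. Light-protected room-temperature incubations; AlphaScreen readout.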

[14] = target: Parathyroid hormone/parathyroid hormone-related peptide receptor (Homo sapiens) (UniProt Q03431); assay: qHTS for PTHR1 Agonists: Optimization Screen against the NCGC LOPAC library (AID 1347079);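 also: GloSensor cAMP luminescence in HEK-293 GP2 cells expressing human PTHR1 with IBMX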
Method in brief: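 HEK-293 GP2 cells, PTHR1 + GloSensor cAMP; 3000 cells/well, o/n. Luciferin + IBMX 0.5mM each (stock), 1 hr 37C. Cpd titration, 1 hr 37C. Lum after 15 min RT. Ctrl M-PTH(1-15) top 10uM.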

Measured: Potency

T1 sequence (P78324 whole entry, looked up, the tested form may be a part): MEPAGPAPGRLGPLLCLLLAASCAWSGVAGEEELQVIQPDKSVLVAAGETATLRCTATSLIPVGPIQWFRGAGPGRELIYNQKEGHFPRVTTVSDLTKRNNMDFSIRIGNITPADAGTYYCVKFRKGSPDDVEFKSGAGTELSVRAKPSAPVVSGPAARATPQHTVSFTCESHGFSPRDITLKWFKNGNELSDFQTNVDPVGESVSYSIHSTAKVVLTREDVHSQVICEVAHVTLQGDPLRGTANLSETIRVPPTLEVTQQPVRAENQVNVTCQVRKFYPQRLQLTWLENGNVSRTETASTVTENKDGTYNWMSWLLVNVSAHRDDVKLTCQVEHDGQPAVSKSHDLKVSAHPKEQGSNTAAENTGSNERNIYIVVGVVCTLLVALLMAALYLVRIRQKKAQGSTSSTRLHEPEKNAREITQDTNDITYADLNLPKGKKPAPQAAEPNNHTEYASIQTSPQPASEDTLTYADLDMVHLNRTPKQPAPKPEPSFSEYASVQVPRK
T1 sequence (Q08722 whole entry, looked up, the tested form may be a part): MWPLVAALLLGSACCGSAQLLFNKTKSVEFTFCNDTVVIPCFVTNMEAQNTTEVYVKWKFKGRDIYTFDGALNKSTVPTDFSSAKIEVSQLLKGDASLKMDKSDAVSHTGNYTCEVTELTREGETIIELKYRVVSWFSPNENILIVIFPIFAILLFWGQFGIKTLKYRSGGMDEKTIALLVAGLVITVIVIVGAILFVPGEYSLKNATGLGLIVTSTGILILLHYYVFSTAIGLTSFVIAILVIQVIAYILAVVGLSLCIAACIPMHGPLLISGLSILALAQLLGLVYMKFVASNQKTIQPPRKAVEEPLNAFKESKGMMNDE
Chain of Atrial natriuretic peptide receptor 1 (Homo sapiens) (P16066 whole entry, looked up): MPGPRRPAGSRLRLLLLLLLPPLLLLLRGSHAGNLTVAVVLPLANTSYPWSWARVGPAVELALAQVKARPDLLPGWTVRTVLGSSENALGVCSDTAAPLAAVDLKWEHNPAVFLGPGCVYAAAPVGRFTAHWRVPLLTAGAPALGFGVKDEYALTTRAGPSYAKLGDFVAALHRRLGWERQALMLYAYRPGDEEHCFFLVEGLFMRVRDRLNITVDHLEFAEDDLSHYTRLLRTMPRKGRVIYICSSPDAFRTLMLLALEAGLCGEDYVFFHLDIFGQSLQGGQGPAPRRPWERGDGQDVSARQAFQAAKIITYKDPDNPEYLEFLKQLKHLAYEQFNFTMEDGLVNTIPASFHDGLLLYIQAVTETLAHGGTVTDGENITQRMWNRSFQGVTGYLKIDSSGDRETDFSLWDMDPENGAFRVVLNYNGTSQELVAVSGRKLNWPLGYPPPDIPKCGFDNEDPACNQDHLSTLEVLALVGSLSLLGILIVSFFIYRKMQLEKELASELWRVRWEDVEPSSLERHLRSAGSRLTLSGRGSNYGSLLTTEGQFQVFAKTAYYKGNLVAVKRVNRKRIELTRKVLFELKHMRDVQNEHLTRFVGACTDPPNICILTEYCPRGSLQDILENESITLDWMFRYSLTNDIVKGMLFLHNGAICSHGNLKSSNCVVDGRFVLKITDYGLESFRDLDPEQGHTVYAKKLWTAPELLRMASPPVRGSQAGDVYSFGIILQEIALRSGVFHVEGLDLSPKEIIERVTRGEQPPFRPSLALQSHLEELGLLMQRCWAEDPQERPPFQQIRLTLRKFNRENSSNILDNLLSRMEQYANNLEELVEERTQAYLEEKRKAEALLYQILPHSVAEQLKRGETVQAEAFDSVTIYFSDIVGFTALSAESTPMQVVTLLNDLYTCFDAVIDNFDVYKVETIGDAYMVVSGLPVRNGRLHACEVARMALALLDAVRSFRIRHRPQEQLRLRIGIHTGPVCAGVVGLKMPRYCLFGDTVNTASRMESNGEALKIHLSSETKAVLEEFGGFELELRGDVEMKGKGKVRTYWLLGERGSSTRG
Chain of Atrial natriuretic peptide receptor 2 (Homo sapiens) (P20594 whole entry, looked up): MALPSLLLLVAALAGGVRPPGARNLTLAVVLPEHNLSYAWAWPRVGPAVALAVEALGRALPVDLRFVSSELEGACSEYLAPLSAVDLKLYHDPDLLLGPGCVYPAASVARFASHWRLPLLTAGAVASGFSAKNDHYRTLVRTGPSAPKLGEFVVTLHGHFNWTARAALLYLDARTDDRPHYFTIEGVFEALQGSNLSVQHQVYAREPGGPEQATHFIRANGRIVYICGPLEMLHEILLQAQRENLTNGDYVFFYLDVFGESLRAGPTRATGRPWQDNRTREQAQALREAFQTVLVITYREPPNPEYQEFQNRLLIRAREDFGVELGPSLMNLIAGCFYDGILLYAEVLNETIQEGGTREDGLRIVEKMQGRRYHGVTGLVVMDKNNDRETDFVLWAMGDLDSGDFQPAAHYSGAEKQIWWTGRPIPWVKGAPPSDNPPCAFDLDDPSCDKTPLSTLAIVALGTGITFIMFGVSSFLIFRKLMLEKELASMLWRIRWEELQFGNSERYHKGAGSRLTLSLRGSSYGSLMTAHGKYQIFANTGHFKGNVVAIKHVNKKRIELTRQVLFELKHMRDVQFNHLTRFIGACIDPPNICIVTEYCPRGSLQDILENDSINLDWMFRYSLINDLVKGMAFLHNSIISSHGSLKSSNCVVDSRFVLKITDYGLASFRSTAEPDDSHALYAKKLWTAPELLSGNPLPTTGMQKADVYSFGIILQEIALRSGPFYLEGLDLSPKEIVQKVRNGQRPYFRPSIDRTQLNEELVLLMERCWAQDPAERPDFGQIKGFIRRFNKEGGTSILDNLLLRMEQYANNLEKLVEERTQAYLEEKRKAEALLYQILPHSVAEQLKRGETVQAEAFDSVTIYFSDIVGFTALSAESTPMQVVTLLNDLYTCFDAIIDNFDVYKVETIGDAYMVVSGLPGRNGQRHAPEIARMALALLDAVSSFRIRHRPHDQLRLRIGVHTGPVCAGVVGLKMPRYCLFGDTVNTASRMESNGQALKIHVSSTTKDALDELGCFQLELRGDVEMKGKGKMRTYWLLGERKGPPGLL
Chain of Parathyroid hormone/parathyroid hormone-related peptide receptor (Homo sapiens) (Q03431 whole entry, looked up): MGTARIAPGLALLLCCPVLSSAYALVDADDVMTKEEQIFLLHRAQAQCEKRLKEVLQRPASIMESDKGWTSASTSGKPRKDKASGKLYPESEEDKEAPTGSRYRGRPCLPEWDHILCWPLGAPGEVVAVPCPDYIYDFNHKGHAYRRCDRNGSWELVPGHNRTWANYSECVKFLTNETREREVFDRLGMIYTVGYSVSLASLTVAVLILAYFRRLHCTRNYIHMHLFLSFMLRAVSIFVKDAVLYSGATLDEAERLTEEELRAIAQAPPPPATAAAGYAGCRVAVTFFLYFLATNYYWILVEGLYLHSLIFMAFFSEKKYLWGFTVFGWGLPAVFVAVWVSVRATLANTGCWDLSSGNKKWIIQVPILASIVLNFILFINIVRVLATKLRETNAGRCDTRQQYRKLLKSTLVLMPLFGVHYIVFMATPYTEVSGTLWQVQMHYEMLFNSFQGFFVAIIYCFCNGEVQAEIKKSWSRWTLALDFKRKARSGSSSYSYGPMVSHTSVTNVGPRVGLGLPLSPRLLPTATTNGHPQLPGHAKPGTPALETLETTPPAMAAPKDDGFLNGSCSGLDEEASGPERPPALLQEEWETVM

CCCCCCCCOc1ccccc1C(=O)Nc1ccc(C(=O)OCC[N+](C)(CC)CC)cc1
inactive: [1] | [2] | [3] | [4]

C[C@H](Cn1cnc2c(N)ncnc21)OCP(=O)(O)O
inactive: [1] | [5] | [2] | [3] | [4] | [6] | [7] | [8]

CCN(CC)CCOc1ccc(Cc2ccccc2)cc1
inactive: [1] | [2] | [3] | [4] | [6]

CNC[C@H](O)c1ccc(O)c(O)c1
active: [8] 42.9 µM
inactive: [1] | [2] | [9] | [10] | [11] | [3] | [12] | [13] | [14] | [4] | [6] | [7]

CCOc1cc(CC(=O)N[C@@H](CC(C)C)c2ccccc2N2CCCCC2)ccc1C(=O)O
inactive: [1] | [5] | [2] | [3] | [4] | [6] | [7] | [8]

Oc1ccc(OCc2ccccc2)cc1
inactive: [1] | [5] | [2] | [3] | [4] | [6] | [7] | [8]

CC(C)[C@H](N)C(=O)OCCOCn1cnc2c(=O)[nH]c(N)nc21
inactive: [1] | [5] | [2] | [3] | [4] | [6] | [7] | [8]

Cc1cc2cc3c(C)cc(=O)oc3c(C)c2o1
inactive: [1] | [5] | [2] | [3] | [4] | [7]

COc1ccc(C2(C#N)CCC(C(=O)O)CC2)cc1OC1CCCC1 (stereo not given)
inactive: [1] | [2] | [3] | [4] | [6] | [7]

CN(C)C(=O)COC(=O)Cc1ccc(OC(=O)c2ccc(N=C(N)N)cc2)cc1
inactive: [1] | [2] | [3] | [4] | [6] | [7]

COCCCOc1ccnc(CS(=O)c2nc3ccccc3[nH]2)c1C (stereo not given)
inactive: [1] | [5] | [3] | [4] | [6] | [7] | [8]
3.66 µM (active) and inactive: [2]
